# Bioassay records from PubChem.
# ARNT-TACC3 inh – disruptors of ARNT/TACC3 protein interaction, primary screen, biochemical, AlphaScreen, single concentration; inhibition, % at 9.99 µM; Transforming acidic coiled-coil-containing protein 3 (Homo sapiens), Q9Y6A5; AID 623870, 2012; hit rate 0.66% among 390,000; AlphaScreen His-ARNT PAS-B/GST-TACC3 binding, luminescence; TACC3 fragment carries E629A point mutation;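 active = mean inhibition of replicates at least 50% and at least half of replicates each reaching 50%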
# aDG glyco act – activators of alpha-DG glycosylation, primary screen, uHTS, Pro5-aDG cells, AlphaScreen. alpha-DG glycosylation AlphaScreen (IIH6); 0% Pro5, 100% B10-LARGE cell signal. activation, % at 10 µM. hit rate 0.22% among 360,000;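 active = activation of at least 8% versus controls, or a plate z-score of at least 8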;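 also: Pro5 are CHO cells carrying HIG-tagged alpha-DG that lacks glycosylation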
# H9c2 protect – cardioprotection against H2O2-induced cell death, primary screen, uHTS, H9c2 cells, ATPLite luminescence | AID 588492, 2011 | protection from H2O2 cell death, % at 20 µM | H9c2 cardiomyocytes, H2O2 injury protection, 2 h | hit rate 0.63% among 360,000;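 active = compounds giving at least 50% protection of heart cells from peroxide-induced death in the single-dose screen, raw or plate-pattern-corrected value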
# Vif inh – HIV Vif self-association inhibitors, primary screen, imaging, HEK293T, single point; hit rate 0.35% among 340,000; HEK293T cells, Vif self-association by quenched fluorescence, 24 h; inhibition, % at 7.49 µM; in the data active = inhibition above about 50%, passing the limit was not always enough
# Glyco luc inh – increase of ERlucT glycosylation luciferase signal, primary screen, N-linked glycosylation inhibitor project, D54 ERlucT cells, luminescence, set 2; D54 ERlucT glycosylation luciferase reporter, 24 h; percent of 100 nM tunicamycin response; reporter increase, % at 12.5 µM; hit rate 0.23% among 360,000; AID 588692, 2011;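 active = mean luciferase reporter signal, scaled so untreated is 0 and the glycosylation-blocking control 100, at or above a set limit in every replicate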;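 also: luciferase carries N-glycosylation sites so blocking glycosylation raises the light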
# Numbers stand for hits; - = inactive; . = not tested or not shown; + = active, no number. Sampled rows, rich in hits. Any-hit rate of the full collection: about 1.7%.
SMILES,ARNT-TACC3 inh,aDG glyco act,H9c2 protect,Vif inh,Glyco luc inh
CCOC(=O)C(C)/C(C)=N/NC(=O)c1cc2ccccc2cc1O (stereo not given),-,-,60.6,-,-
COc1ccccc1N=CC1=C(O)CC(c2ccccc2)CC1=O (stereo not given),-,-,-,-,27.6
C[C@@H]1CN([C@@H](C)CO)C(=O)c2cc(NS(=O)(=O)c3cn(C)cn3)ccc2O[C@@H](C)CCCCO[C@@H]1CN(C)Cc1ccccc1,-,.,.,.,.
c1ccc(-c2ccncc2)nc1,-,-,-,-,-
COc1ccc(OC)c(C(=O)COC(=O)c2ccc([N+](=O)[O-])o2)c1,-,-,54,-,-
CCN(CC)c1ccc(C=Nc2cccnc2Cl)c(O)c1,+,-,-,-,-
Cc1ccc(S(=O)(=O)Nc2cccc3c2O[C@H](CN(C)Cc2ccc(C(=O)O)cc2)[C@H](C)CN([C@H](C)CO)C3=O)cc1,-,.,.,.,.
CCOC(=O)c1cnc(-n2nc(C)cc2C)nc1N1CCOCC1,49.7,-,-,-,-
CCCN1[C@@H]2Cn3c(ccc(C4=CCCC4)c3=O)[C@H]1[C@@H](C(=O)NCc1ccccn1)[C@@H]2CO,-,.,.,.,.
O=C(NCc1cccc(F)c1)[C@@H]1[C@@H](CO)[C@@H]2Cn3c(cccc3=O)[C@H]1N2C(=O)c1cnccn1,+,.,.,.,.
C[C@@H]1CN([C@H](C)CO)C(=O)c2cc(C#C[C@@H](C)O)cnc2O[C@H]1CN(C)C(=O)CC1CC1,-,.,.,.,.
C[C@H](CO)N1C[C@H](C)[C@H](CN(C)Cc2ccc(-c3ccccc3)cc2)Oc2ccc(NC(=O)CCN3CCOCC3)cc2C1=O,-,.,.,.,.
COc1ccc(Cl)cc1NC(=O)CN(C)C(=O)Cn1[nH]c(=O)c2ccccc2c1=O,-,-,83.6,-,-
CCNC(=O)[C@@H]1[C@@H](CO)[C@@H]2Cn3c(ccc(-c4cccc(F)c4)c3=O)[C@@H]2N1Cc1cc(F)ccc1F,-,.,.,.,.
Cc1ccc(S(=O)(=O)N[C@H]2C=C[C@H](CC(=O)NCc3ccncn3)O[C@@H]2CO)cc1,-,.,.,.,.
Cn1c(=O)c2[nH]c(NN=Cc3ccc(Br)cc3)nc2n(C)c1=O,-,-,58,-,-
CCCCn1c(SCC(=O)Nc2cc(C(F)(F)F)cc(C(F)(F)F)c2)nnc1C(CC)N(C)C (stereo not given),-,-,-,-,28
COc1ccc2nc(-c3ccco3)c(-c3ccco3)nc2c1,-,-,-,-,32.7
CC(C)n1nc(C(=O)OCC(=O)c2c[nH]c3ccccc23)c2ccccc2c1=O,.,-,62,-,-
O=C(CCl)Nc1cn(-c2ccccc2)nc1-c1ccc(F)cc1,-,-,-,-,52
O=c1[nH]c(=O)n([C@H]2C[C@H](O)[C@@H](CO)O2)cc1I,-,-,-,-,55
COc1ccc(S(=O)(=O)Nc2ccc3c(c2)CC(=O)N([C@H](C)CO)C[C@@H](C)[C@@H](CN(C)Cc2ccc(Cl)c(Cl)c2)O3)cc1,-,.,.,.,.
Cc1c(Cl)cccc1-c1ccc(CNCc2ccccn2)o1,64,-,-,-,-
COc1ccc(C2/C=C\CN(C(=O)c3ccc(C)cc3)[C@H](Cc3ccccc3)C(=O)N2Cc2ccc(F)cc2)cc1 (stereo not given in full),-,-,85,-,-
O=C(Nc1cccc(C(=O)O)c1)/C(=C\c1ccc2c(c1)OCO2)NC(=O)c1ccco1,-,-,-,-,-
SMILES,ARNT-TACC3 inh,aDG glyco act,H9c2 protect,Vif inh,Glyco luc inh
CCOC(=O)N1CCN(Cc2nc(N)nc(Nc3ccc(OC)cc3)n2)CC1,-,-,-,-,-
CCN(CC)C(=O)c1sc2nc(-c3ccccn3)[nH]c(=O)c2c1C,60.8,-,-,-,-
CCN(CC)c1ccc(C=Nc2ccc(C)cc2C)c(O)c1,-,-,-,-,-
CC(C)NC(=O)Nc1ccc2c(c1)C(=O)N([C@H](C)CO)C[C@@H](C)[C@@H](CN(C)CC1CCCCC1)OCCCC[C@@H](C)O2,-,.,.,.,.
COc1ccc(C)cc1NCc1cc(=O)oc2cc(-c3ccccc3)c(O)cc12,-,-,-,-,-
COc1ccc(-c2nnc(SCc3nc4ccccc4c(=O)[nH]3)o2)cc1,-,-,-,52,-
CCOC(=O)Nc1ccc(Oc2ccccc2)cc1,-,-,-,-,-
Cc1cc(=O)[nH]c(N2CCCNCC2)n1,-,-,-,-,-
Cc1ccc(-c2nc(NCCCO)c3ccccc3n2)cc1,-,-,-,-,-
COC(=O)c1ccc(COc2ccccc2/C=C(\C#N)C(=O)Nc2c(C)cccc2C)cc1,-,-,-,.,37
COc1cccc(C(=O)Nc2cccc(-c3nnc(-c4ccco4)o3)c2)c1,.,-,113,.,-
CC(C)Oc1ccc(F)cc1-c1cc(C(=O)Nc2ccc(C(C)(C)C)cc2)[nH]n1,.,-,-,-,42
Cc1ccc(S(=O)(=O)Nc2ccc3c(c2)C(=O)N([C@@H](C)CO)C[C@H](C)[C@H](CN(C)C(=O)NC2CCCCC2)OCCCC[C@@H](C)O3)cc1,-,.,.,.,.
Cc1noc(C)c1NC(=O)NCC[C@H]1CC[C@@H](NC(=O)c2ccccc2)[C@H](CO)O1,-,.,.,.,.
CC(=NNC(=S)N1CC2CCC(CC2)C1)c1ccccn1,.,-,-,-,-
O=C(C[C@@H]1CC[C@H]2[C@@H](COC[C@H](O)CN2Cc2cc(F)ccc2F)O1)NCc1ccc(F)cc1,-,.,.,.,.
Cc1ccc(C=NNc2nc3c([nH]2)c(=O)n(C)c(=O)n3C)cc1,-,-,70,-,-
COc1ccc(NC(=O)Nc2ccc3c(c2)C(=O)N([C@@H](C)CO)C[C@H](C)[C@H](CN(C)Cc2ccncc2)OCCCC[C@H](C)O3)cc1,-,.,.,.,.
C[C@H]1CN([C@@H](C)CO)C(=O)c2cccc(NC(=O)Nc3ccc4c(c3)OCO4)c2O[C@H]1CN(C)S(=O)(=O)c1cccs1,-,.,.,.,.
COc1ccccc1NS(=O)(=O)c1cccc(C(=O)N/N=C/c2ccc(OCC(=O)O)cc2)c1,-,-,-,-,-
C/C(CC(=O)N1CCCC1)=N\NC(=O)c1cc2ccccc2cc1O,.,-,-,-,-
CCOC(=O)Nc1ccc2c(c1)ncn2C1CCCCC1,-,-,-,81.6,-
O=c1[nH]c(CSc2nnc(-c3cccnc3)n2C2CCCCC2)nc2ccccc12,-,-,88.9,-,-
